Of roughly 7,900 targets only a part is listed; those with a hit were picked by preference. About 0.6% of all pairs of compound and target were hits.
Legend:
Experiment in all cases: log2 fold change, soluble protein after heating vs DMSO (PISA); higher = thermal stabilisation; K562 cells, 10 uM, 30 min; active = over 0.2 and 3.5 SD of the protein, either way, in both replicates (recomputed)
[1] = compound: C1=CC=C(C=C1)[C@H](COC2=CC3=C(C=C2)NC(=O)N3)NC(=O)C4=CC=CN(C4=O)CC5=CC(=C(C=C5)F)F
Method in brief: (§1)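 Quantification of soluble protein used TMTpro 16plex LC-MS/MS, with channel sums equalised. Samples were the supernatant after 21,000xg for 90 min of pooled aliquots from K562 cells (2×10^6 cells/mL) treated with 10 μM compound for 30 min, heated for 3 min over 48°C-58°C, and extracted in PBS with 0.5% NP-40 at 4°C. Values, from duplicates, describe thermal stability against control samples on a log2 fold-change scale.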

[2] = compound: CC1=C(SC2=C1C(=N[C@H](C3=NN=C(N32)C)CC(=O)N)C4=CC=C(C=C4)Cl)C
Method in brief: as §1

[3] = compound: CC1=C2C(=CC=C1)N=C(N(C2=O)C3=CC=CC=C3C)CN4C=NC5=C(N=CN=C54)N
Method in brief: as §1

[4] = compound: Cc1sc2c(c1C)C(c1ccc(Cl)cc1)=N[C@@H](CC(=O)OC(C)(C)C)c1nnc(C)n1-2
Method in brief: as §1

[5] = compound: c1ccc([C@@H]2C[C@H]2NC2CCNCC2)cc1
Method in brief: as §1

Measured: log2 fold change

PHF5A (UniProt Q7RTV0)
Sequence of UniProt Q7RTV0 (Q7RTV0 whole entry, looked up): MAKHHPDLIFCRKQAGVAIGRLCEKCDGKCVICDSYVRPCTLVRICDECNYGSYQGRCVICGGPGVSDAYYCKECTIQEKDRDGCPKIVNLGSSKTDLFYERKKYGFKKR
inactive: [1] 0.048 | [2] -0.024 | [3] 0.018 | [4] 0.002 | [5] 0.018

PARN (UniProt O95453)
inactive: [1] -0.018 | [2] 0.059 | [3] 0.071 | [4] -0.028 | [5] 0.025

PARP16 isoform 3 (UniProt Q8N5Y8)
Sequence of UniProt Q8N5Y8 (Q8N5Y8 whole entry, looked up): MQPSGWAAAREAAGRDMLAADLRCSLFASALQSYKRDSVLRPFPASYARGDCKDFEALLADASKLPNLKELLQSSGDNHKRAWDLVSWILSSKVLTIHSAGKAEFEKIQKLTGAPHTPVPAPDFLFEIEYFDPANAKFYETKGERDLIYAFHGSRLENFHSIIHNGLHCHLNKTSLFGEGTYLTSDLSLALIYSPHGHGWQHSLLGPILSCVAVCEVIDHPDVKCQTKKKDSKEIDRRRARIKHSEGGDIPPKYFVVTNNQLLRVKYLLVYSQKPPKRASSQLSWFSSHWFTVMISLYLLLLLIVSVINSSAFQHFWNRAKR
inactive: [1] -0.019 | [2] -0.019 | [3] 0.012 | [4] -0.041 | [5] 0.001

PTPN23 (UniProt Q9H3S7)
inactive: [1] -0.038 | [2] 0.048 | [3] 0.054 | [4] 0 | [5] 0.038

PGK2 (UniProt P07205)
Sequence of UniProt P07205 (P07205 whole entry, looked up): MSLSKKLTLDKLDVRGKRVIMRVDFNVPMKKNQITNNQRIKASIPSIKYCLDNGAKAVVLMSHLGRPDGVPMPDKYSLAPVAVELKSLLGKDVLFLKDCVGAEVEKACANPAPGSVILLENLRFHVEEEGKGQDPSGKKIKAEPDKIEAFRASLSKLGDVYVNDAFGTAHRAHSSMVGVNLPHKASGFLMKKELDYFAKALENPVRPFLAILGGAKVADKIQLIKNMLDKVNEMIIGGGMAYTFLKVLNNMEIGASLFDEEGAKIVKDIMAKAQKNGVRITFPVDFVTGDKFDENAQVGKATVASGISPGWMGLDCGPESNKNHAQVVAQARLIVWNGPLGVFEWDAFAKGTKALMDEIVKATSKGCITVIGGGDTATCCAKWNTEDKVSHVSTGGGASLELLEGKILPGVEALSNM
inactive: [1] -0.1 | [2] 0.046 | [3] 0.153 | [4] 0.037 | [5] 0.034

PTK2B (UniProt Q14289)
inactive: [1] -0.105 | [2] -0.098 | [3] 0.194 | [4] 0 | [5] -0.013

POTEI (UniProt P0CG38)
inactive: [1] 0.025 | [2] 0.012 | [3] -0.059 | [4] -0.03 | [5] -0.002

PCNT (UniProt O95613)
inactive: [1] 0.037 | [2] -0.067 | [3] 0.11 | [4] 0.064 | [5] 0.105

PIGG (UniProt Q5H8A4)
inactive: [1] 0.12 | [2] 0.031 | [3] -0.091 | [4] 0.006 | [5] -0.003

PSD3 (UniProt Q9NYI0)
Sequence of UniProt Q9NYI0 (Q9NYI0 whole entry, looked up): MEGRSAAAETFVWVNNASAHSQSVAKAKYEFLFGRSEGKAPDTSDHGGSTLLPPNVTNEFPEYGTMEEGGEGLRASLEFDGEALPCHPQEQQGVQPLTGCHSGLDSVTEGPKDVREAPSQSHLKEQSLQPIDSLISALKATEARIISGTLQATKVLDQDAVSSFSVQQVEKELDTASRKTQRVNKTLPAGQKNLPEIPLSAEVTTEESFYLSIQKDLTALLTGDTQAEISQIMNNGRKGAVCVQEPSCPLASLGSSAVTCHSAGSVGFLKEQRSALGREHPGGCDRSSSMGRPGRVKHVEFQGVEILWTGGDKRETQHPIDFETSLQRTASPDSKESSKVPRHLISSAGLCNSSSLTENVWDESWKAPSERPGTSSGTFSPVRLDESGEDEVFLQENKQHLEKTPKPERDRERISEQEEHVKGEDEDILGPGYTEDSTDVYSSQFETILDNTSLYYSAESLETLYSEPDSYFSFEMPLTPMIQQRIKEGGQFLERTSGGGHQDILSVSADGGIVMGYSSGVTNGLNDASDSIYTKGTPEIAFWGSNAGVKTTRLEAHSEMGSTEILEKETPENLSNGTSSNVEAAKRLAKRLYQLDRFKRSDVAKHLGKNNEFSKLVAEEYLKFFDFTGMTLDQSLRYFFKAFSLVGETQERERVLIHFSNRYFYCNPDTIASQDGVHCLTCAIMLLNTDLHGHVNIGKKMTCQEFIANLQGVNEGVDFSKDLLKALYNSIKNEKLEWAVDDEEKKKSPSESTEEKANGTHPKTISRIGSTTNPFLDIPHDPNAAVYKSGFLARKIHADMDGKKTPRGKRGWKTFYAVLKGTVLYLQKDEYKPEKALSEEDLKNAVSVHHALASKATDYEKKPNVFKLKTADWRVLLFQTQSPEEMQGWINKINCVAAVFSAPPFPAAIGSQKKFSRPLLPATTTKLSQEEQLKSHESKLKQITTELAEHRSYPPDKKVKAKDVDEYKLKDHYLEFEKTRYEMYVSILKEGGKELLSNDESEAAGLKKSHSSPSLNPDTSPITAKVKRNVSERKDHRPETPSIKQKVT
inactive: [2] 0.045 | [3] 0.052 | [5] -0.028

PSMC3 (UniProt E9PLG2)
inactive: [1] 0.03 | [3] -0.056 | [4] 0.252

PHC3 isoform 7 (UniProt Q8NDX5)
inactive: [1] -0.023 | [2] -0.025 | [5] -0.075

PRKD3 (UniProt O94806)
Sequence of UniProt O94806 (O94806 whole entry, looked up): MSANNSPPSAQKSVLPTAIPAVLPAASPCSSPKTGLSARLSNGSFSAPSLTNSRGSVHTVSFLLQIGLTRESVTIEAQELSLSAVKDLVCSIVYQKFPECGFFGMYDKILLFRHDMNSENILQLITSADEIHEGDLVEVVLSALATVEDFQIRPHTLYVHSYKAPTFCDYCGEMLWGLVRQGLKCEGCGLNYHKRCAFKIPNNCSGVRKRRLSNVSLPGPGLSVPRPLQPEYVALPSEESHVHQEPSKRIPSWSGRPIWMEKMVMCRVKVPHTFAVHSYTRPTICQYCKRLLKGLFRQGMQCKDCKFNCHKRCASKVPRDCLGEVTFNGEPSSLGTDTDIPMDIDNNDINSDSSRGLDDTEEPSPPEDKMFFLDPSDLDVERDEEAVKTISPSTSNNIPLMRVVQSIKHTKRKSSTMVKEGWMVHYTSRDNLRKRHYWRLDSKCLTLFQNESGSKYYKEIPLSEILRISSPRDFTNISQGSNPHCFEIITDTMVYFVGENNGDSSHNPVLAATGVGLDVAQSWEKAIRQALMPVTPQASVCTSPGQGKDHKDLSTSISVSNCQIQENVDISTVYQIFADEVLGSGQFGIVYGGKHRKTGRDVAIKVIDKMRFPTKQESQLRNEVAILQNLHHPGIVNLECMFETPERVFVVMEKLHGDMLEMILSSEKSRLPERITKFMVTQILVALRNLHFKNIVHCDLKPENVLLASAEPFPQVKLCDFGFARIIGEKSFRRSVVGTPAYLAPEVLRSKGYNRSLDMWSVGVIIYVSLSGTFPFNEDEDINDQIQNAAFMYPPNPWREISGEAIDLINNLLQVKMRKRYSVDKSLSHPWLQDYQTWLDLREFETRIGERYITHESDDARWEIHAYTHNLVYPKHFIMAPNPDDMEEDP
inactive: [1] -0.103 | [2] 0.044 | [3] -0.007 | [5] -0.097

POGZ (UniProt Q7Z3K3)
inactive: [2] 0.056 | [3] 0.099 | [4] 0.025 | [5] -0.032

POLA2 (UniProt Q14181)
Sequence of UniProt Q14181 (Q14181 whole entry, looked up): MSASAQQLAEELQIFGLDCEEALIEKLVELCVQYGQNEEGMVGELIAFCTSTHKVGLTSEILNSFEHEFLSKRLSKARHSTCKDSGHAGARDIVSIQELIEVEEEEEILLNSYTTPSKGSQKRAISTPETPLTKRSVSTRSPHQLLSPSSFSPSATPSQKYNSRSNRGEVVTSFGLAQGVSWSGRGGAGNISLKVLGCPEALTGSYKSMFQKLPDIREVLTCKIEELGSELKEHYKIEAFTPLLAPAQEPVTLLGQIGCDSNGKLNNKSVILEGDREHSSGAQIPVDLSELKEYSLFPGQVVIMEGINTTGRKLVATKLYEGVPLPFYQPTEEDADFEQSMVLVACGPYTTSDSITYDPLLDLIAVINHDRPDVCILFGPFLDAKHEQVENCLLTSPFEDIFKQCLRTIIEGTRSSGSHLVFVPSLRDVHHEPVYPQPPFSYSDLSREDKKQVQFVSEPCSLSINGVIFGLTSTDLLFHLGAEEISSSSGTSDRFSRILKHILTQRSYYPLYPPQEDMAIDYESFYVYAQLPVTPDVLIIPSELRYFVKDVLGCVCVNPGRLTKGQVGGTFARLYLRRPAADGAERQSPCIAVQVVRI
inactive: [1] -0.023 | [2] 0.048 | [3] 0.114 | [4] -0.006 | [5] 0.034

PMVK (UniProt Q15126)
inactive: [1] -0.156 | [2] 0.004 | [3] 0.116 | [4] 0.063 | [5] 0.028

PSMD8 (UniProt K7ERW6)
inactive: [3] 0.2 | [4] 0.03

POMP (UniProt Q9Y244)
Sequence of UniProt Q9Y244 (Q9Y244 whole entry, looked up): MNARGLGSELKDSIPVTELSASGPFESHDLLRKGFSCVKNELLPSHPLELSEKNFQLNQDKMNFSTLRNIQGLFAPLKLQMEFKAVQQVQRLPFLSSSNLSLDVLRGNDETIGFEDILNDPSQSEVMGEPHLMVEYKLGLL
inactive: [1] -0.101 | [2] -0.077 | [3] -0.069 | [4] -0.018 | [5] -0.009

PECAM1 (UniProt P16284)
inactive: [1] 0.063 | [2] 0.138 | [3] 0.014 | [4] -0.06 | [5] 0.047

PPIL1 (UniProt Q9Y3C6)
Sequence of UniProt Q9Y3C6 (Q9Y3C6 whole entry, looked up): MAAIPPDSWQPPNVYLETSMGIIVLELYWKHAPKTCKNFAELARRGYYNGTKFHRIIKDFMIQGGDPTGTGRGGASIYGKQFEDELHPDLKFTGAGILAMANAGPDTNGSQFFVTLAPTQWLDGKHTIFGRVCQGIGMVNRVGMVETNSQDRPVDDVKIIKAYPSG
inactive: [1] -0.046 | [2] 0.012 | [3] 0.021 | [4] 0.032 | [5] -0.052

PCF11 (UniProt O94913)
inactive: [1] -0.319 | [2] -0.02 | [3] 0.068 | [5] 0.006

PSMA3 (UniProt G3V4X5)
inactive: [1] -0.073 | [3] 0.147

PRMT8 (UniProt Q9NR22)
inactive: [1] -0.002 | [2] 0.133 | [3] 0.046 | [4] -0.028 | [5] -0.015

PKM isoform 2 (UniProt P14618)
inactive: [1] 0.063 | [3] -0.057 | [4] -0.046

PDE4DIP (UniProt E9PS60)
inactive: [2] 0.013 | [3] -0.209 | [5] -0.069

PTP4A3 (UniProt O75365)
inactive: [1] 0.037 | [3] 0.391

PEX5 isoform 4 (UniProt P50542)
inactive: [2] -0.147 | [3] 0.043 | [4] 0.059 | [5] 0.006

PSMD8 (UniProt K7EK21)
inactive: [2] -0.11 | [5] 0.188

PSMB9 (UniProt P28065)
inactive: [1] 0.182 | [2] 0.138 | [3] 0.179 | [5] -0.203

PCNX1 (UniProt Q96RV3)
inactive: [1] 0.064 | [3] 0.103 | [4] -0.122

PDPK1 (UniProt O15530)
inactive: [2] 0.065 | [3] 0.014 | [4] -0.038 | [5] -0.018

PIAS4 (UniProt Q8N2W9)
inactive: [4] 0.129

PUM1 (UniProt Q14671)
Sequence of UniProt Q14671 (Q14671 whole entry, looked up): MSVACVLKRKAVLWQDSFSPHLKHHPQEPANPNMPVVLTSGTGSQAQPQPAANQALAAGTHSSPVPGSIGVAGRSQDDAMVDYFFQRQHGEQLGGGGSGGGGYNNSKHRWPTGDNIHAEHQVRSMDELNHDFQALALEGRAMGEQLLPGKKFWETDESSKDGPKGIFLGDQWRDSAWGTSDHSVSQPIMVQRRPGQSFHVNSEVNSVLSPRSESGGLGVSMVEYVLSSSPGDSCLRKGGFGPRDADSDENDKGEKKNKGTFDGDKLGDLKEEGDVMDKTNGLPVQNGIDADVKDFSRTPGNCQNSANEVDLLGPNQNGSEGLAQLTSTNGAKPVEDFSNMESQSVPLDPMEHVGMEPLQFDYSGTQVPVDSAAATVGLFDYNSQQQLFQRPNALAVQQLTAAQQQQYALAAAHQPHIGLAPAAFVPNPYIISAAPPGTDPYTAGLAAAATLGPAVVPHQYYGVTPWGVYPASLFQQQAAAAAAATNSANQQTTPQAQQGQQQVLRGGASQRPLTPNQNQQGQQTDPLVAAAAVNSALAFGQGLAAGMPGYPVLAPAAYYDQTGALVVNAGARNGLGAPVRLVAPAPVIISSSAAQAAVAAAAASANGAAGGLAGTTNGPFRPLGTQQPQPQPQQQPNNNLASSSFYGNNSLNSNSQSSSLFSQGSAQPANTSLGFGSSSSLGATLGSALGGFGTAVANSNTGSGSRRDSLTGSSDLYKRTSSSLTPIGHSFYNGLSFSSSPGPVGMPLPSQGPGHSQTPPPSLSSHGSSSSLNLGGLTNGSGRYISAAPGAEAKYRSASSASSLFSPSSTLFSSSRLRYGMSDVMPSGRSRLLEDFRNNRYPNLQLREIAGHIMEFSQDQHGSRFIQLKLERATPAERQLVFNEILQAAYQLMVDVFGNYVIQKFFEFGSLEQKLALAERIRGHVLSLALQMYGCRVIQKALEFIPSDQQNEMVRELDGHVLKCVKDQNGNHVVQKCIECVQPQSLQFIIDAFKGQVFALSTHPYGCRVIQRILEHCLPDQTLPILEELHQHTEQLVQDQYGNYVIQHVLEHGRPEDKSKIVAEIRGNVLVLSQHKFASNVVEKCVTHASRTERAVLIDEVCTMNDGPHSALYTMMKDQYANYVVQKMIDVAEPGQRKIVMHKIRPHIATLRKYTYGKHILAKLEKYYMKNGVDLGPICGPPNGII
inactive: [2] 0.116 | [4] 0.059 | [5] -0.094

PRR14L (UniProt Q5THK1)
inactive: [2] -0.052 | [3] 0.312 | [4] 0.042 | [5] 0.103

PPP2R5B (UniProt Q15173)
inactive: [1] -0.058 | [3] -0.098

PAN2 (UniProt Q504Q3)
inactive: [1] -0.298 | [3] 0.053

PPP1R12C (UniProt Q9BZL4)
inactive: [1] -0.16 | [3] 0.05 | [4] 0.053

PSMC1 (UniProt G3V4X1)
inactive: [2] -0.021 | [5] 0.112

POLB (UniProt P06746)
inactive: [2] 0.053 | [4] -0.107 | [5] -0.006

PSMD13 (UniProt Q9UNM6)
inactive: [1] -0.008 | [2] -0.096 | [3] -0.046 | [4] -0.028 | [5] 0

PSMA3 (UniProt H0YJ03)
inactive: [2] 0.193 | [3] 0.119 | [4] 0.048 | [5] 0.034

PCBP2 (UniProt F8VZX2)
inactive: [1] -0.1 | [2] -0.107 | [5] 0.019

PKN1 isoform 2 (UniProt Q16512)
inactive: [1] -0.077 | [2] 0.079 | [3] 0.069 | [4] 0.015 | [5] 0

PNN (UniProt Q9H307)
inactive: [1] 0.084 | [2] 0.021 | [5] 0.012

PHKA1 (UniProt P46020)
inactive: [1] 0.028 | [2] -0.078 | [4] 0.103 | [5] 0.011

Source: the supplement of paper PMC10849652
